The source of these data is PubChem BioAssay (Tox21).

Experiment [1] can be described thus: qHTS assay to identify small molecule antagonists of the TGF-beta/Smad signaling pathway - cell viability counter screen (AID 1346824). Further: nearly all actives have a fitted effect of over 50% in size. In a few lines: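 SBE-bla HEK 293T cells were plated overnight at 37 C, then given compounds in DMSO plus TGF-beta1 (added as 0.25 ng/mL solution) for 5 hr. After the bla read, CellTiter-Glo was added to the same wells and luminescence read after 30 min at room temperature.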
(qHTS replaces the single test concentration by a dilution series.)

The nature of experiment [2]: qHTS assay to identify small molecule agonists of the TGF-beta/Smad signaling pathway - cell viability counter screen (AID 1346829). Further: top concentration of the series differs between compounds; nearly all actives have a fitted effect of over 45% in size. In outline: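 Cytotoxicity counter screen: CellTiter-Glo luminescence (30 min, room temperature) measured in the SBE-bla HEK 293T reporter wells after 5 hr compound treatment at 37 C and the 2 hr substrate step.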
Experiment [3] can be described thus: qHTS assay to identify small molecule agonists of the TGF-beta/Smad signaling pathway (AID 1346859; active means well fitted activation curve with a large enough effect in the signal ratio in the repeat runs, not every such curve was filed as active; the % refers to the signal ratio; further: series mostly up to about 77 µM). In a few lines:
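Each well held 4,000 SBE-bla HEK 293T cells incubated overnight before compound addition; 5 hr later the cleavable FRET substrate went on for 2 hr at room temperature, and fluorescence was read at two emissions.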

The target of experiment [4] is Thyrotropin-releasing hormone receptor (Homo sapiens) (UniProt P34981). The experiment can be described thus: qHTS assay to identify small molecule agonists of the thyrotropin-releasing hormone receptor (TRHR) signaling pathway (AID 1346891; calls by dose curve; further: series mostly up to about 58 µM). In outline:
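Screening of agonists relied on calcium signalling in HEK293 cells expressing human TRHR: dye loading 2 h at 37 °C preceded compound addition and a 3-min fluorescence time course.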

Experiment [5] is described as follows: Caspase-3/7 induction in CHO-K1 cells by small molecules, qHTS assay (AID 1346980). Further: nearly all actives have a fitted effect of over 15% in size. In a few lines: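 Wild-type cells were seeded at 1,500 per well and settled 5 hr at 37 C, 5% CO2, then exposed to DMSO-dissolved compounds for 17 hr. Caspase-Glo 3/7 reagent was added, and luminescence was read after 30min at room temperature.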
Experiment [6] in a line: Human pregnane X receptor (PXR) small molecule agonists, qHTS cell viability counter screen (AID 1346977). Further: nearly all actives have a fitted effect of over 50% in size. In outline:
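Tox21 qHTS format; PXR-Luc HepG2, 2,000/well, charcoal-stripped FBS 5%. Cpd exposure 24hr. Read: CellTiter-Fluor fluorescence, multiplexed with luciferase.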

Experiment [7] can be described thus: Caspase-3/7 induction in CHO-K1 cells by small molecules, qHTS cell viability counter screen (AID 1346979). Further: nearly all actives have a fitted effect of over 35% in size. Further: potency means the concentration at half of the fitted maximal effect. In outline:
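CellTiter-Fluor viability check, qHTS format: wild-type CHO-K1, 16hr compound treatment, 1hr reagent incubation, fluorescence read.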

Experiment [8] can be described thus: Caspase-3/7 induction in HepG2 cells by small molecules, qHTS cell viability counter screen (AID 1346981). Further: series mostly up to about 92 µM; nearly all actives have a fitted effect of over 30% in size. In a few lines:
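Wild-type HepG2 cells (2,000/well) were allowed to settle for 5 hr at 37 C, 5% CO2, then dosed with compounds in DMSO by pin transfer. After 16 hr at 37 C, CellTiter-Fluor was added and fluorescence read 1 hr later.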

Experiment [9] can be described thus: Caspase-3/7 induction in HepG2 cells by small molecules, qHTS assay (AID 1346978). Further: nearly all actives have a fitted effect of over 15% in size. Further: potency means the concentration at half of the fitted maximal effect. In outline:
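Wild-type HepG2 cells (2,000/well) were settled 5 h at 37 C, 5% CO2, then exposed to compounds in DMSO for 17 h. Caspase-3/7 activity was read by luminescence 30 min after adding Caspase-Glo 3/7 reagent at room temperature.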

Experiment [10] concerns the target Thyrotropin-releasing hormone receptor (Homo sapiens) (UniProt P34981). In words: qHTS assay to identify small molecule antagonists of the thyrotropin-releasing hormone receptor (TRHR) signaling pathway (AID 1346877; active means well fitted inhibition curve with a large enough effect in the repeat runs, not every such curve was filed as active; further: series mostly up to about 51 µM). In outline:
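TRHR-expressing HEK293 cells were seeded, cultured 18 h at 37 °C, then loaded with calcium dye for 2 h. Compounds were pre-incubated 5 min at room temperature before 1 nM TRH (final) was added, and kinetic fluorescence was recorded for 3 min.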

Several values for one entry are separate records, joined by “and”; a condition that tells them apart may be missing. Identical values can stand only once. Inconclusive results are not listed. Activity calls are given as the source filed them. Unless noted, the call rests on the fitted dose curve; in most records, active means well fitted curve in the direction sought with a large enough effect in the repeat runs; inconclusive means weak or mixed curves; inactive means no such curve, though single readings can be large; an effect the other way counts as inactive or inconclusive.

Chain of Thyrotropin-releasing hormone receptor (Homo sapiens) (P34981 whole entry, looked up): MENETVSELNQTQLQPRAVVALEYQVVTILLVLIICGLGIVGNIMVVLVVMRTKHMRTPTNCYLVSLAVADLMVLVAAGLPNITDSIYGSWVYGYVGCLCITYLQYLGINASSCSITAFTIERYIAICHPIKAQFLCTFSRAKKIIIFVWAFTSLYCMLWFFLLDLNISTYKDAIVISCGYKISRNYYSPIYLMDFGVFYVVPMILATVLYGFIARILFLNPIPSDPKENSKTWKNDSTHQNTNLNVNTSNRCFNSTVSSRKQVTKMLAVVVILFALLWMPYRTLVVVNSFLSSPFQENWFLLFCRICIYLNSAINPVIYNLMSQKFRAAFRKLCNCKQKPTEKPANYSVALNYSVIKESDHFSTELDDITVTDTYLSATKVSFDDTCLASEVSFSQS

In the case of `CC1=C(C)S(=O)(=O)CCS1(=O)=O`, the Potency result in [1] and in [2] was “inactive” in each case. The call in experiment [3], in experiment [4] and in experiment [5] was inactive.
With `OCC(CO)(CBr)CBr`, the Potency entry in experiment [1], in experiment [2], in [6], in [7] and in experiment [8] was “inactive” in each case. The outcome in [3], in [4] and in experiment [5] was inactive.
Turning to `C=C(C)C(=O)OCCOCCOCCOC(=O)C(=C)C`, the Potency result in experiment [1], in [2], in [6], in experiment [9], in experiment [7] and in [8] was “inactive” throughout. Besides, the result in experiment [3], in experiment [4] and in [5] was inactive.
As for `Fc1ccc(Br)cc1`, the Potency result in [1], in experiment [2], in experiment [6] and in experiment [8] was “inactive” each time. Also, the compound was called inactive in experiment [3], in experiment [4] and in [5].
Turning to `CC(=O)CC(=O)Nc1ccccc1C`, the Potency entry in experiment [1], in experiment [2], in experiment [6], in experiment [9] and in experiment [8] was “inactive” throughout. In addition, the compound was called inactive in experiment [3] and in experiment [5].
Take `CC(C)(C)[C@@H](O)[C@@H](Cc1ccc(Cl)cc1)n1cncn1`: the Potency entry in experiment [1], in experiment [2], in experiment [6], in [9] and in [8] was “inactive” throughout. Also, the compound was called inactive in [3], in [4] and in [5].
As to `C#CCN(C)Cc1ccccc1`, the Potency entry in [1], in experiment [2], in [6], in [9] and in experiment [8] was “inactive” each time. Moreover, the compound was called inactive in experiment [3] and in experiment [5].
In the case of `CCCCC(CC)CO` (centres undefined), the Potency entry in [1], in experiment [2], in [6], in experiment [9], in experiment [7] and in [8] was “inactive” throughout. The result in experiment [3] and in [5] was inactive.
As for `O=C(CC(C(=O)OC1CCCCC1)S(=O)(=O)O)OC1CCCCC1` (centres undefined), the Potency result in [1], in [2], in experiment [6], in [9] and in experiment [8] was “inactive” throughout. Moreover, the outcome in experiment [3] and in experiment [5] was inactive.
For the compound `c1ccc2c(c1)ccc1ccccc12`, the Potency entry in experiment [1], in experiment [2], in [6], in experiment [9], in experiment [7] and in experiment [8] was “inactive” in each case. In addition, the compound was classed as inactive in experiment [3], in experiment [4] and in experiment [5].
Regarding `Cc1cccnc1`, the Potency entry in [1], in [2], in experiment [6], in experiment [9], in [7] and in experiment [8] was “inactive” in each case. Besides, the compound was classed as inactive in [3], in [4] and in [5].
`O=c1[nH]nnc2ccccc12`: the Potency result in experiment [1], in experiment [2], in experiment [6], in [9], in experiment [7] and in [8] was “inactive” each time. The outcome in experiment [3] and in [5] was inactive.
`CCCCC(CC)COC(=O)C(C#N)=C(c1ccccc1)c1ccccc1` (centres undefined): the Potency result in experiment [1], in experiment [2], in experiment [6], in [9] and in experiment [8] was “inactive” in each case. Besides, the compound was classed as inactive in [3], in experiment [4] and in experiment [5]. Also, the Potency in experiment [7] was 48.6 µM (active) and 18.8 µM (active).
Regarding `CCCSc1ccc2nc(NC(=O)OC)[nH]c2c1`, the Potency result in experiment [1], in [2], in experiment [6] and in experiment [8] was “inactive” throughout. Moreover, the call in experiment [3], in experiment [4] and in experiment [5] was inactive. Also, the Potency in experiment [9] was 0.969 µM (active).
As for `O=C(O)c1ccc2c(c1)C(=O)OC2=O`, the Potency result in [1], in experiment [2], in experiment [6], in experiment [9], in experiment [7] and in [8] was “inactive” throughout. The call in [3], in experiment [4] and in experiment [5] was inactive.
As for `O=c1[nH]c(=O)n([C@H]2C[C@H](O)[C@@H](CO)O2)cc1Br`, the Potency entry in experiment [1], in [2], in experiment [10], in experiment [9], in experiment [7] and in experiment [8] was “inactive” throughout. Also, the result in experiment [3] and in experiment [5] was inactive.
With `CC1CCC(C(C)C)C(O)C1` (centres undefined), the Potency result in [1], in [2], in experiment [6], in [9], in experiment [7] and in [8] was “inactive” in each case. The outcome in experiment [3] and in [5] was inactive.
Take `CC(C)c1ccc(S(=O)(=O)O)cc1`: the Potency entry in experiment [1], in [2], in experiment [6], in [9] and in [8] was “inactive” throughout. Besides, the compound was classed as inactive in experiment [3] and in [5].
In the case of `c1ccc(OCCOc2ccccc2)cc1`, the Potency entry in [1], in [2], in [6], in [9], in [7] and in experiment [8] was “inactive” in each case. Also, the outcome in experiment [3] and in [5] was inactive.
Take `COc1cc(Cc2cnc(N)nc2N)cc(OC)c1OC`: the Potency result in experiment [1], in [2], in experiment [6], in [9], in experiment [7] and in [8] was “inactive” throughout. Further, the outcome in [3] and in experiment [5] was inactive.
As for `CCOC(=O)NNc1nncc2ccccc12`, the Potency result in experiment [1], in experiment [2], in experiment [6], in [9], in experiment [7] and in experiment [8] was “inactive” in each case. The call in [3] and in experiment [5] was inactive.
`O=S(=O)(O)c1ccc2ccccc2c1`: the Potency result in experiment [1], in experiment [2], in [6], in [9], in experiment [7] and in experiment [8] was “inactive” in each case. Moreover, the outcome in [3], in experiment [4] and in [5] was inactive.
On to `CC1CCC2CC1C2(C)C` (centres undefined), for which the Potency entry in [1], in [2], in [10], in experiment [7] and in [8] was “inactive” throughout. For the same compound, the outcome in experiment [3] and in [5] was inactive.
For `CCCCCC(N)=O`, the Potency entry in experiment [1], in experiment [2], in [6] and in [8] was “inactive” in each case. Moreover, the compound was called inactive in experiment [3] and in [5].
Take `COc1ccc2cc([C@H](C)C(=O)O)ccc2c1`: the Potency entry in experiment [1], in [2] and in [8] was “inactive” in each case. In addition, the outcome in experiment [3] and in [5] was inactive.
As for `COS(C)(=O)=O`, the Potency result in experiment [1], in experiment [2], in experiment [9] and in [8] was “inactive” throughout. For the same compound, the outcome in experiment [3] and in [5] was inactive.
Consider `C[C@H]1C[C@@H]2[C@H]([C@@H](O)C[C@@]3(C)[C@H]2CC[C@]3(O)C(=O)CO)[C@@]2(C)C=CC(=O)C=C12`, for which the Potency entry in experiment [1], in [2], in experiment [9], in experiment [7] and in [8] was “inactive” each time. In addition, the compound was called inactive in [3] and in experiment [5].
`C=C(C)C(=O)O[C@H]1C[C@@H]2CC[C@@]1(C)C2(C)C`: the Potency result in experiment [1], in experiment [2], in experiment [6], in [7] and in [8] was “inactive” throughout. Besides, the result in experiment [3] and in experiment [5] was inactive.
As for `CCN(CC)c1ccc(C(=O)c2ccccc2C(=O)O)c(O)c1`, the Potency result in [1], in experiment [2], in experiment [6], in [9] and in experiment [8] was “inactive” in each case. In addition, the compound was called inactive in [4] and in experiment [5].
